From PubChem BioAssay
An excerpt weighted towards active compounds, which were near 8.6% of everything screened.
MARV entry inh – qHTS for Inhibitors of binding or entry into cells for Marburg Virus | Marburg virus pseudotype entry/binding inhibition, cell-based | hit rate 6.5% among 18,000 | Potency, µM (doses to about 49.2 µM), inactives show at the highest dose activity change, negative = inhibition, actives largely listed as inhibitors
Lassa entry – qHTS for Inhibitors of binding or entry into cells for Lassa Virus | Lassa virus pseudotyped entry inhibition, cell-based qHTS | Potency, µM (highest dose often 49.2 µM), for the others: at the highest dose activity change, negative = inhibition, actives largely listed as inhibitors | hit rate 4.1% among 18,000 | AID 720533, 2013
* hit, by the source's call; ? = inconclusive; / = no result shown; ! = a repeat was not active; [ ] = dose if it differs, or a comment. The call rests on the fitted dose curve; tested in HEK293 cells. On the % scale 0 is the no-effect control and ±100 the full control effect; potency means the concentration at half of the fitted maximal effect.

SMILES | MARV entry inh | Lassa entry
COC1=C[C@@H](C(=O)N[C@H]2CCCC[C@H]2NC(C)=O)[C@@H](C)[C@H](c2ccccc2)CC1=O | -13%[8.59 µM] | ?
COC(=O)CC=C[C@@H](C)[C@@H](C=NO[C@@H](C)c1cn([C@H](CO)Cc2ccccc2)nn1)NS(=O)(=O)c1ccc(C)cc1 | -13%[8.59 µM] | /
O=S(=O)(N[C@@H](CO)Cc1ccccc1)c1cc(Cl)ccc1F | 29% | 10%
CC1=C[C@@H](C)OC2(C1)C(=O)N(Cc1ccc(Br)cc1)c1cccc(Br)c12 (some centres undefined) | 4%[8.59 µM] | -2%[8.59 µM]
COC(=O)C1=C(C)N(Cc2ccccc2)C(=O)NC1c1ccco1 (centres undefined) | 13%[8.59 µM] | 18%[8.59 µM]
CN(C)CC(O)Cn1c2ccc(Br)cc2c2cc(Br)ccc21 (centres undefined) | 7.9µM* | 22µM*
CN(C)Cc1ccccc1-c1nc(NCc2ccccc2)c2ccccc2n1 | 10µM* | ?
Fc1ccc([C@@H]2CCNC[C@H]2COc2ccc3c(c2)OCO3)cc1 | 5.6µM* | ?
O=C(NCC1Cc2cccc(-c3cnccn3)c2O1)c1ccc(F)c(Cl)c1 (centres undefined) | 11µM* | 2%
CC(C)=CCC[C@](C)(O[C@@H]1O[C@H](CO)[C@@H](O)[C@H](O)[C@H]1O)[C@H]1CC[C@]2(C)[C@@H]1[C@H](O)C[C@@H]1[C@@]3(C)CC[C@H](O[C@@H]4O[C@H](CO)[C@@H](O)[C@H](O)[C@H]4O[C@@H]4O[C@H](CO)[C@@H](O)[C@H](O)[C@H]4O)C(C)(C)[C@@H]3[C@@H](O)C[C@]12C | ? | -20%
Cc1ccc2c(c1)Cc1c(C(=O)NC3CCCCC3)nn(-c3ccc(Cl)cc3Cl)c1-2 | ? | -8%
O=C(c1cccs1)N1C[C@@H](n2cc(-c3ccc(F)cc3)nn2)[C@@H](O)C[C@@H]1c1ccc(Cl)cc1 | ? | -27%
CCCCCCN1C[C@@H](O)[C@H](n2cc(C3CC3)nn2)C[C@H]1c1ccc(C)cc1 | -49% | /
O=C(Nc1cccc(C(=O)Nc2ccc(S(=O)(=O)O)c3cc(S(=O)(=O)O)cc(S(=O)(=O)O)c23)c1)Nc1cccc(C(=O)Nc2ccc(S(=O)(=O)O)c3cc(S(=O)(=O)O)cc(S(=O)(=O)O)c23)c1 | 32µM*! | -28%
O=C1CC[C@@]2(O)[C@H]3Cc4ccc(O)c5c4[C@@]2(CCN3CC2CC2)[C@H]1O5 | -28% | 2%
O=C(Nc1cc(C(F)(F)F)ccc1O)Nc1cc(C(F)(F)F)ccc1O | 12% | -3%
CCOc1ccccc1CN1CCCC(c2nc(C)ncc2-c2ccc(F)cc2)C1 (centres undefined) | 10µM* | -15%
C[C@@H]1N[S+](=O)([O-])c2ccc(F)cc2O[C@H]1c1ccccc1 | ? | 9%
Cc1nc2ccccn2c(=O)c1CCN1CCC(C(=O)c2ccc(F)cc2)CC1 | ? | 6%
CC(CN1CCc2nnc(CNC(=O)c3cccc(F)c3)n2CC1)c1ccccc1 (centres undefined) | -9% | 0%
CC(CN1c2ccccc2Sc2ccccc21)N(C)C (centres undefined) | 13µM* | 32µM*!
C[C@@H](C1=C(CCN(C)C)Cc2ccccc21)c1ccccn1 | 18µM* | ?
CC(=O)c1ccc(OCc2cn(CC(=O)c3ccc(O)cc3)nn2)c(F)c1 | 7% | -21%
Cc1nc2ccc(C(=O)NCC3CCC4(CCN(Cc5cccnc5)CC4)O3)cc2nc1C (centres undefined) | ? | -14%
CCOC(=O)CN1C(=O)[C@@]2(CC(C)=C[C@@H](COCc3ccccc3)O2)c2ccccc21 | 7%[8.59 µM] | /
SMILES | MARV entry inh | Lassa entry
Fc1ccc(-c2ncn(C3CCNCC3)c2-c2ccnc(Oc3ccc4c(c3)OCO4)n2)cc1 | 6.3µM* | ?
CCN1C(=NCc2ccccc2)NC(c2cccc(C(F)(F)F)c2)C(C(=O)OC)=C1C (centres undefined) | ? | 17%[8.59 µM]
COc1c2c(c(CC=C(C)C)c3oc(=O)c(-c4ccc(O)cc4)c(O)c13)OC(C)(C)C=C2 | 2% | -5%
COC1=CC(=O)C=C(OC)C1=O | 7.1µM* | 10µM*
Oc1ccc(/C=C\c2cc(O)cc(O)c2)cc1 | 11µM* | 10µM*
C[C@H](NCCC(c1ccccc1)c1ccccc1)c1ccccc1 | 10µM* | ?
CN(C)Cc1ccccc1-c1cncnc1NCc1ccccc1 | -25% | -5%
C=CCOC(=O)C(C(C)=O)[C@@H](NC(=O)OC)c1cccc(C(F)(F)F)c1 (some centres undefined) | 4%[8.59 µM] | 1%[8.59 µM]
CN(C)CCOc1ccc(-c2cc(-c3ccc4c(c3)CCC4=NO)c(-c3ccncc3)o2)cc1 | 2µM* | /
CCCCCCCCCCCCCCCC(=O)O[C@@H]1[C@@H](O)[C@@H](O)[C@@H]([C@H](NC(=O)[C@@H]2C[C@@H](CCC)CN2C)[C@H](C)Cl)O[C@@H]1SC | -13% | -24%
CCOc1ccc(C(=O)OCCN(CC)CC)cc1 | -7% | -11%
OCCN1CCN(CCCN2c3ccccc3Sc3ccc(C(F)(F)F)cc32)CC1 | 7.1µM* | 16µM*!
C[C@H](O)CON1C(=O)c2ccccc2C1=O | 5% | -1%
CCOC(=O)CN1C(=O)N(CC)C(C)=C(C(=O)OC)C1c1ccccc1 (centres undefined) | ? | -25%[8.59 µM]
O=C(OCCN1CCCCC1)C(O)(c1ccccc1)c1ccccc1 | -14% | -17%
COC(=O)[C@]12CCC(C)(C)C[C@H]1[C@H]1C(=O)C=C3[C@@]4(C)C=C(C#N)C(=O)C(C)(C)[C@@H]4CC[C@@]3(C)[C@]1(C)CC2 | 3.2µM* | 3.5µM*
O=S1(=O)c2ccc(Br)cc2-n2nncc2CN1Cc1ccc(C(F)(F)F)cc1 | 25% | 20%
COc1cc2c(cc1O)C[C@H]1c3c(cc(O)c(OC)c3-2)CCN1C | 20%[17.8 µM] | 15%[17.8 µM]
Cc1cc(C)cc([C@H]2C[C@]34CN(Cc5ccccc5)[S+](=O)([O-])[C@@H]3C[C@@H]2O4)c1 | -15% | -20%
CN(C)CCOc1ccc(-c2nc(-c3ccc4c(c3)CCC4=NO)c(-c3ccncc3)[nH]2)cc1 | ? | -95%
CC(=O)OC[C@H]1O[C@H](c2ccc(C(C)=O)cc2)C=C[C@H]1OC(C)=O | 2%[8.59 µM] | -12%[8.59 µM]
CCN1CCCC1CNC(=O)c1cnn(-c2nccc(-c3ccccc3OC)n2)c1-c1ccco1 (centres undefined) | ? | -4%
O=C(NCCN1CCOCC1)c1cnn(-c2ncc3c(n2)-c2ccccc2CC3)c1C1CC1 | ? | -15%
CC[C@H]1[C@@H]2C=C[C@@H]3[C@H]4C/C=C\C(=O)NCCC[C@@H]5NC(=O)C(=C5O)C(=O)CC[C@@H]4C[C@@H]3[C@H]2C[C@H]1C | 14µM* | 28µM*
C[C@@H](CN1c2ccccc2Sc2ccccc21)N(C)C | 10µM* | -14%[17.8 µM]
c1ccc(CN(CC2=NCCN2)c2ccccc2)cc1 | ? | -4%
CN(C)CC/C=C1/c2ccccc2Sc2ccc(Cl)cc21 | 18µM* | ?
CCOC(=O)N1CCC(=C2c3ccc(Cl)cc3CCc3cccnc32)CC1 | -17% | 32µM*!
